# Results as given in PubChem BioAssay (NCATS).
# “And” between values parts separate entries of the source, which are not always exact repeats. Equal values may be shown once. Results filed as inconclusive are left out. A call without a number means that no potency is given here. A structure can be active in one record and inactive in another. Values without a mark were called inactive. The source made the active and inactive calls. The call rests on the fitted dose curve; in most records, active means well fitted curve in the direction sought with a large enough effect; inconclusive means small, poorly fitted or top-dose-only effect, or another doubt; inactive means no such curve, though single readings can be large; an effect the other way counts as inactive or inconclusive.
# Legend:
# CRL-7250 = normal cell line; assay: Cytotoxic Profiling of Annotated Libraries Using Quantitative High-Throughput Screening (AID 1296008); details: Five cell lines viability, CellTiter-Glo ATP luminescence, 48-72 h; max response: stronger effect = lower value; further: nearly all actives have a fitted effect of over 60% in size; further: potency means the concentration at half of the fitted maximal effect
# Summary of the method: (§1)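 Cytotoxicity was measured as CellTiter-Glo ATP luminescence, read after 10 min at room temperature. Compound treatment of the cells lasted 48 or 72 hr at 37 degrees Celsius in a qHTS format.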
# HaCat [1] = assay: as above; details: Five cell lines viability, CellTiter-Glo ATP luminescence, 48-72 h; max response: stronger effect = lower value
# Summary of the method: as §1
# KB-3-1 = assay: as above; details: Five cell lines viability, CellTiter-Glo ATP luminescence, 48-72 h; max response: stronger effect = lower value
# Summary of the method: as §1
# NIH3T3 [2] = assay: as above; details: Five cell lines viability, CellTiter-Glo ATP luminescence, 48-72 h; max response: stronger effect = lower value
# Summary of the method: as §1
# MCC-13 = assay: qHTS assay to identify novel small-molecules to repurpose for Merkel cell carcinoma treatment (AID 1296009); details: MCC and control cell lines, CellTiter-Glo viability, 72 h; series mostly up to 46 µM; further: nearly all actives have a fitted effect of over 60% in size; further: potency means the concentration at half of the fitted maximal effect
# Summary of the method: (§2)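 After compound transfer in DMSO, plates were kept 72 hr at 37 degree celsius. Luminescent ATP signal from CellTiter-Glo served as viability measure, normalized against DMSO and no-cell controls.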
# MCC-26 = assay: as above; details: MCC and control cell lines, CellTiter-Glo viability, 72 h; series mostly up to 46 µM
# Summary of the method: as §2
# MKL-1 = assay: as above; details: MCC and control cell lines, CellTiter-Glo viability, 72 h; series mostly up to 46 µM
# Summary of the method: as §2
# MKL-2 = assay: as above; details: MCC and control cell lines, CellTiter-Glo viability, 72 h; series mostly up to 46 µM
# Summary of the method: as §2
# UISO = assay: as above; details: MCC and control cell lines, CellTiter-Glo viability, 72 h; series mostly up to 46 µM
# Summary of the method: as §2
# WaGa = assay: as above; details: MCC and control cell lines, CellTiter-Glo viability, 72 h; series mostly up to 46 µM
# Summary of the method: as §2
# C33A = assay: Primary qHTS to identify gynecologic anti-cancer compounds using libraries of approved drugs and bioactive compounds (AID 1345084); details: Gynecologic cancer cell panel viability, ATPlite luminescence, 48 h; series mostly up to 57.5 µM; further: nearly all actives have a fitted effect of over 55% in size
# Summary of the method: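 Cells, 1,000 per well, were allowed to settle for 16 h at 37 C before compound addition. Five concentrations were tested for 48 h, and viability was read by ATPlite luminescence after 15 min at room temperature.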
# HEK293 = assay: Cytotoxic Profiling of Annotated Libraries Using Quantitative High-Throughput Screening (AID 1296008); details: Five cell lines viability, CellTiter-Glo ATP luminescence, 48-72 h; max response: stronger effect = lower value; further: nearly all actives have a fitted effect of over 60% in size; further: potency means the concentration at half of the fitted maximal effect
# Summary of the method: as §1
# HACAT [3] = assay: qHTS assay to identify novel small-molecules to repurpose for Merkel cell carcinoma treatment (AID 1296009); details: MCC and control cell lines, CellTiter-Glo viability, 72 h; at 44.8 µM (top of the series) unless noted; further: nearly all actives have a fitted effect of over 60% in size; further: potency means the concentration at half of the fitted maximal effect
# Summary of the method: as §2
# HEK293T = assay: as above; details: MCC and control cell lines, CellTiter-Glo viability, 72 h; at 44.8 µM (top of the series) unless noted
# Summary of the method: as §2
# NIH3T3 [4] = assay: as above; details: MCC and control cell lines, CellTiter-Glo viability, 72 h; at 44.8 µM (top of the series) unless noted
# Summary of the method: as §2
smiles,measurement,setting,value
COC(=O)c1cncn1C(C)c1ccccc1 (configuration not stated),max response,CRL-7250,-11.1%
same,max response,HaCat [1],-2.03%
same,max response,KB-3-1,-9.65%
same,max response,NIH3T3 [2],3.22%
same,Potency,MCC-13,inactive
same,Potency,MCC-26,inactive
same,Potency,MKL-1,inactive
same,Potency,MKL-2,inactive
same,Potency,UISO,inactive
same,Potency,WaGa,inactive
same,Potency,C33A,inactive
COc1ccc2c(c[n+](C)c3c4cc5c(cc4ccc23)OCO5)c1OC,Potency,CRL-7250,16.6 µM (active)
same,Potency,HEK293,2.96 µM (active)
same,Potency,KB-3-1,26.4 µM (active)
same,Potency,MKL-1,2.35 µM (active)
same,Potency,MKL-2,0.743 µM (active)
same,Potency,WaGa,3.32 µM (active)
Nc1ccc(Sc2ccc(N)cc2)cc1,max response,CRL-7250,-36.8%
same,max response,HEK293,-4.95%
same,max response,KB-3-1,-8.88%
same,max response,NIH3T3 [2],-12.3%
same,Potency,MCC-13,inactive
same,Potency,MKL-1,inactive
same,Potency,MKL-2,inactive
same,Potency,UISO,inactive
same,Potency,WaGa,inactive
same,Potency,C33A,inactive
CC[C@@H](C(N)=O)N1CCCC1=O,max response,CRL-7250,0.0308%
same,outcome,HaCat [1],inactive
same,max response,KB-3-1,6.38%
same,max response,NIH3T3 [2],1.04%
same,outcome,HACAT [3],inactive
same,outcome,HEK293T,inactive
same,Potency,MCC-13,inactive
same,Potency,MKL-1,inactive
same,Potency,MKL-2,inactive
same,Potency,UISO,inactive
same,Potency,WaGa,inactive
O=C(Nc1ccccc1-c1ccc(Cl)cc1)c1cccnc1Cl,max response,CRL-7250,-3.67%
same,max response,KB-3-1,-17.8%
same,outcome,NIH3T3 [2],inactive
same,Potency,MCC-13,inactive
same,Potency,MCC-26,inactive
same,Potency,MKL-1,inactive
same,Potency,MKL-2,inactive
same,outcome,NIH3T3 [4],inactive [at 92 µM]
same,Potency,UISO,inactive
same,Potency,C33A,inactive
COc1ccc(N(C(=O)Oc2c(C)cccc2C)c2ccnc(Nc3ccc(N4CCN(C)CC4)cc3)n2)c(OC)c1,max response,CRL-7250,-8.13% and -61.8%
same,Potency,KB-3-1,16.4 µM (active)
same,max response,KB-3-1,-15.9%
same,Potency,NIH3T3 [2],18.7 µM (active)
same,Potency,MKL-1,13.2 µM (active)
same,Potency,UISO,inactive
CC(=Cc1csc(C)n1)[C@@H]1C[C@H]2O[C@@H]2CCC[C@H](C)[C@@H](O)[C@@H](C)C(=O)C(C)(C)[C@@H](O)CC(=O)O1,max response,HEK293,-79%
same,max response,HaCat [1],-20.3%
same,Potency,KB-3-1,0.0004 µM (active)
same,max response,NIH3T3 [2],-77%
same,Potency,MKL-1,inactive
same,Potency,MKL-2,inactive
same,Potency,UISO,inactive
same,Potency,WaGa,inactive
